{"source": "PubChem BioAssay (EPA / NIEHS)", "key": {"[1]": {"target": "human IkappaB Kinase alpha (IKKa), CHUK (gene 1147) (UniProt O15111)", "sequence (O15111 whole entry, looked up)": "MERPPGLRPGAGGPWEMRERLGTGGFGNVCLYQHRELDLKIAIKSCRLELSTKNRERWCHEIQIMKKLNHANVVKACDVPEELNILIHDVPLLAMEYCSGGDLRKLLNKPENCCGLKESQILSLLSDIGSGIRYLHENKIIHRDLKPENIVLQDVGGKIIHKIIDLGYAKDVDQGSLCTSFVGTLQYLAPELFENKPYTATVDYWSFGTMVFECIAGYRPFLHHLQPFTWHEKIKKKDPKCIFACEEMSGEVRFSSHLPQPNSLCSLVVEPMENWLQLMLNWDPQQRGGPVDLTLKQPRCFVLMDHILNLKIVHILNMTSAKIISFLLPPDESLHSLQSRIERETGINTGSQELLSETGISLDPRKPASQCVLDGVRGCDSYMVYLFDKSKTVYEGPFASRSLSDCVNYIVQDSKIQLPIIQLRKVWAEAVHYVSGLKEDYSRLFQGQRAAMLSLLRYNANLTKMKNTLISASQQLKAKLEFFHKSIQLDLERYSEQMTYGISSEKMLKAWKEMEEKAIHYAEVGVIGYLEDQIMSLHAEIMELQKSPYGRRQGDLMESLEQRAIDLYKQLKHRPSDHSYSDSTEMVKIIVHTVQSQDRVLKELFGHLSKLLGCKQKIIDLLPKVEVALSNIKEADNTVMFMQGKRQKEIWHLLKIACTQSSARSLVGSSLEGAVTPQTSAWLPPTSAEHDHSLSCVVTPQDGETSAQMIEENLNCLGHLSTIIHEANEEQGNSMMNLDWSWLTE", "experiment": "NVS_ENZ_hIKKa: NovaScreen (NVS) Enzymatic Assay for human IkappaB Kinase alpha (IKKa) (AID 2283167)", "in_short": "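Cell-free recombinant human IKKa with fluorescent substrate, product separated by electrophoretic mobility shift; read 1 hour after dosing. Primary screen duplicate at 25 uM, actives then concentration-response up to 50 uM; loss of signal relative to DMSO.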"}, "[2]": {"target": "Glycogen synthase kinase-3 beta (Homo sapiens) (UniProt P49841)", "sequence (P49841 whole entry, looked up)": "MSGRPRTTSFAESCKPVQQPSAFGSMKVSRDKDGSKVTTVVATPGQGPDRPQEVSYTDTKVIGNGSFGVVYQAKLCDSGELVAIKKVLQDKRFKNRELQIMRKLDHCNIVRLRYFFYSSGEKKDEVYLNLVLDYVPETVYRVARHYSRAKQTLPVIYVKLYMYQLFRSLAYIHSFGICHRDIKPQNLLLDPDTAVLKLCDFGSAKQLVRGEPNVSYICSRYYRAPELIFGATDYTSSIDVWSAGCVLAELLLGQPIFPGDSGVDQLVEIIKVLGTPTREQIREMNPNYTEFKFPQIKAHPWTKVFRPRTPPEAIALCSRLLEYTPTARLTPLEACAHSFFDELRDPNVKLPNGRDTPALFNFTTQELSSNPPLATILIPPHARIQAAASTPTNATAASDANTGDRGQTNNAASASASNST", "experiment": "NVS_ENZ_hGSK3b: NovaScreen (NVS) Enzymatic Assay for human Glycogen Synthase Kinase-3 beta (GSK3b) (AID 2283165)", "in_short": "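Recombinant enzyme with specific fluorescent substrate, 1 h, product separated by electrophoretic mobility shift. Primary duplicate screen at 25 uM; actives (e.g. 30% inhibition) followed in singleton concentration-response to 50 uM. Signal loss fitted versus DMSO.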"}, "[3]": {"target": "human Esterase Plasma (ES), BCHE (gene 590) (UniProt P06276)", "sequence (P06276 whole entry, looked up)": "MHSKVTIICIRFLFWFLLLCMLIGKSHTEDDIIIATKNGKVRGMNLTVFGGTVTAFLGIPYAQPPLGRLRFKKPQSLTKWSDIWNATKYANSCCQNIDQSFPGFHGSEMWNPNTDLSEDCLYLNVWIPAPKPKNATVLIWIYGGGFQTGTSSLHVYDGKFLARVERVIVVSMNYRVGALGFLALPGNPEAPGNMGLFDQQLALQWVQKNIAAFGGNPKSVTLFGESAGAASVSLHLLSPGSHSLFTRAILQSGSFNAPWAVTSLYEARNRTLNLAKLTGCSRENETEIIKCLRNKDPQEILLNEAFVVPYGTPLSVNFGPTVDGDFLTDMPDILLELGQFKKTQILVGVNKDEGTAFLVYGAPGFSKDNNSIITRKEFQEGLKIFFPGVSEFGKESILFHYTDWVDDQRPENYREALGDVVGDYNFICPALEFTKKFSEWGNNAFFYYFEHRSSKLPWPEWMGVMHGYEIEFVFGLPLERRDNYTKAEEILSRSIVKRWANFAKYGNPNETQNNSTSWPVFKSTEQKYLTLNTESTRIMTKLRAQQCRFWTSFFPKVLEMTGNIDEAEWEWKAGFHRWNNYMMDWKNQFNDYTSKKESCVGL", "experiment": "NVS_ENZ_hES: NovaScreen (NVS) Enzymatic Assay for human Esterase Plasma (ES) (AID 2283157)", "in_short": "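Cell-free enzyme assay using esterase extracted from human plasma; colorimetric absorbance read 0.25 hour after dosing. Single-concentration duplicate screen at 25 uM, then concentration-response up to 50 uM; loss of signal scored against DMSO baseline.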"}, "[4]": {"target": "human Ephrin type-A Receptor 1 (EphA1), EPHA1 (gene 2041) (UniProt P21709)", "experiment": "NVS_ENZ_hEphA1: NovaScreen (NVS) Enzymatic Assay for human Ephrin type-A Receptor 1 (EphA1) (AID 2283158)", "in_short": "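Biochemical kinase assay run cell-free; 1 h incubation; readout is fluorescence with mobility-shift separation of product. Concentration-response up to 50 uM for actives from a 25 uM screen.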"}, "[5]": {"target": "Mitogen-activated protein kinase 3 (Homo sapiens) (UniProt P27361)", "experiment": "NVS_ENZ_hMAPK3: NovaScreen (NVS) Enzymatic Assay for human Mitogen-Activated Protein Kinase 3 (MAPK 3) (AID 2283177)", "in_short": "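Cell-free enzymatic assay with recombinant protein and specific substrate; fluorescence and electrophoretic mobility shift read-out 1 h after dosing. Primary screen duplicate at 25 uM; actives then run in concentration-response up to 50 uM, loss of signal versus DMSO.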"}, "[6]": {"target": "human Elastase, ELANE (gene 1991) (UniProt P08246)", "sequence (P08246 whole entry, looked up)": "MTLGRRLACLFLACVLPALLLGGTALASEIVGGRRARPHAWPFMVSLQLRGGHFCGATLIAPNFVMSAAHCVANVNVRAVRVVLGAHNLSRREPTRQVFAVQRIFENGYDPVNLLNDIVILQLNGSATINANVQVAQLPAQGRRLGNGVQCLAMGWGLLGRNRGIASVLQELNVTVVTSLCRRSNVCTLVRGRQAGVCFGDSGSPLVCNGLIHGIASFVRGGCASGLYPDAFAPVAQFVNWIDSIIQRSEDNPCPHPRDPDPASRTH", "experiment": "NVS_ENZ_hElastase: NovaScreen (NVS) Enzymatic Assay for human Elastase (AID 2283153)", "in_short": "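Cell-free elastase from human neutrophils, 1.5 h after dosing, activity read by absorbance. Primary screen in duplicate at 25 uM; hits (e.g., 30% inhibition) rerun in singleton concentration-response up to 50 uM, fitted versus DMSO.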"}, "[7]": {"target": "human LYN Proto-Oncogene, Src family Tyrosine Kinase (LynA), LYN (gene 4067) (UniProt P07948)", "experiment": "NVS_ENZ_hLynA: NovaScreen (NVS) Enzymatic Assay for human LYN Proto-Oncogene, Src family Tyrosine Kinase (LynA) (AID 2283173)", "in_short": "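Recombinant kinase with fluorescent substrate; product separated from substrate by electrophoretic mobility shift and read 1 h after dosing. Duplicate screen at 25 uM, then concentration-response up to 50 uM; activity scored as signal loss against DMSO.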"}, "[8]": {"target": "human Dual Specificity Protein Phosphatase 3 (DUSP3), DUSP3 (gene 1845) (UniProt P51452)", "sequence (P51452 whole entry, looked up)": "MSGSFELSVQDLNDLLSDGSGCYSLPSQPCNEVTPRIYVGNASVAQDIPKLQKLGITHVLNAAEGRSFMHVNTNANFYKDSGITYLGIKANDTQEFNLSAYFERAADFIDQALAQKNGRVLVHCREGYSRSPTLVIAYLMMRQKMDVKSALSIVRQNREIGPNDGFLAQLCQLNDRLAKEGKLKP", "experiment": "NVS_ENZ_hDUSP3: NovaScreen (NVS) Enzymatic Assay for human Dual Specificity Protein Phosphatase 3 (DUSP3) (AID 2283152)", "in_short": "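Cell-free assay with recombinant human DUSP3 and fluorogenic substrate, read by fluorescence intensity. Primary screen ran duplicate at 25 uM; actives followed up in concentration series; loss of signal versus DMSO scored.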"}, "[9]": {"target": "human Ephrin type-A Receptor 2 (EphA2), EPHA2 (gene 1969) (UniProt P29317)", "experiment": "NVS_ENZ_hEphA2: NovaScreen (NVS) Enzymatic Assay for human Ephrin type-A Receptor 2 (EphA2) (AID 2283155)", "in_short": "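Cell-free recombinant EphA2 kinase with specific substrate, 1 h, fluorescence with electrophoretic mobility-shift separation of substrate and product. Primary screen at 25 uM in duplicate; hits retested in singleton concentration-response up to 50 uM, referenced to DMSO.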"}, "[10]": {"target": "human Fibroblast Growth Factor Receptor 1 (FGFR1), FGFR1 (gene 2260) (UniProt P11362)", "sequence (P11362 whole entry, looked up)": "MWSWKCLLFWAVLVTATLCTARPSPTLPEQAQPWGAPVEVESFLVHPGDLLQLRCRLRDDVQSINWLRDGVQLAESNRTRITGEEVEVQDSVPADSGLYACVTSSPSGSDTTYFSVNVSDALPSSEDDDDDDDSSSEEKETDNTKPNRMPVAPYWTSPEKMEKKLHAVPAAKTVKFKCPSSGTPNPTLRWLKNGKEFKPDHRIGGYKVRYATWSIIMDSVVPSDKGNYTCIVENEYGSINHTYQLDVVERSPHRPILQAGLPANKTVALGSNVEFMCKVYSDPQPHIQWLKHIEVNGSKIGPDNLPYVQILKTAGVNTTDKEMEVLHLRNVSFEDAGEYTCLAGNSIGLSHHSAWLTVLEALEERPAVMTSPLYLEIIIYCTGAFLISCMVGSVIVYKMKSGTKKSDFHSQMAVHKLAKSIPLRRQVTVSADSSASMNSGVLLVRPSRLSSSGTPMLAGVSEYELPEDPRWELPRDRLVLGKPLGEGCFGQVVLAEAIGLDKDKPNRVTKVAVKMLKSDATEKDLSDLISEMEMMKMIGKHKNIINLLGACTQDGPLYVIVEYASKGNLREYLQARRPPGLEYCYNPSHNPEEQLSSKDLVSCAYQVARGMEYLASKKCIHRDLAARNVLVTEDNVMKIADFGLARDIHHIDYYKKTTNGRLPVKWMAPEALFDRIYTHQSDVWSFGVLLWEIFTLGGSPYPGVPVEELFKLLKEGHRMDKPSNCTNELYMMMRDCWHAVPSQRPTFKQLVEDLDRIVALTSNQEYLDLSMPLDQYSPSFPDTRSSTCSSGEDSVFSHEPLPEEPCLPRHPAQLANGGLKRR", "experiment": "NVS_ENZ_hFGFR1: NovaScreen (NVS) Enzymatic Assay for human Fibroblast Growth Factor Receptor 1 (FGFR1) (AID 2283159)", "in_short": "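Cell-free recombinant kinase with fluorescent substrate, product separated by electrophoretic mobility shift; read 1 hour after dosing, loss of signal relative to DMSO. Initial screen in duplicate at 25 uM, actives followed in concentration series.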"}, "[11]": {"target": "human Casein Kinase 2- alpha 2 beta 2 (CK2a2b2), CSNK2A1 (gene 1457) (UniProt P68400)", "sequence (P68400 whole entry, looked up)": "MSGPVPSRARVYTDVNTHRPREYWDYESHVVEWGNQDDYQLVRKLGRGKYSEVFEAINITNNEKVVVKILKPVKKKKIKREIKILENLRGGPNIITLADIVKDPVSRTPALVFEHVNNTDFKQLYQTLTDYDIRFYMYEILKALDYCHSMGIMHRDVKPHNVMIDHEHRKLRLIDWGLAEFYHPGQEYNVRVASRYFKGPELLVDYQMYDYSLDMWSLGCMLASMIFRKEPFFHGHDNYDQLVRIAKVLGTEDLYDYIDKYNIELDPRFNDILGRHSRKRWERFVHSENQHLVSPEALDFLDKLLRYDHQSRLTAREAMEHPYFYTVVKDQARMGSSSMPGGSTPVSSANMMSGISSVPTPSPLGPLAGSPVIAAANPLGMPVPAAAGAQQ", "experiment": "NVS_ENZ_hCK2a2b2: NovaScreen (NVS) Enzymatic Assay for human Casein Kinase 2- alpha 2 beta 2 (CK2a2b2) (AID 2283147)", "in_short": "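Cell-free recombinant CK2 α2β2 holoenzyme with a fluorescent peptide substrate; product separated by electrophoretic mobility shift and read 1 h after dosing. Single-point screen at 25 uM in duplicate; actives were followed with concentration-response up to 50 uM versus DMSO.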"}, "[12]": {"target": "human Casein Kinase 1-delta (CK1D), CSNK1D (gene 1453) (UniProt P48730)", "sequence (P48730 whole entry, looked up)": "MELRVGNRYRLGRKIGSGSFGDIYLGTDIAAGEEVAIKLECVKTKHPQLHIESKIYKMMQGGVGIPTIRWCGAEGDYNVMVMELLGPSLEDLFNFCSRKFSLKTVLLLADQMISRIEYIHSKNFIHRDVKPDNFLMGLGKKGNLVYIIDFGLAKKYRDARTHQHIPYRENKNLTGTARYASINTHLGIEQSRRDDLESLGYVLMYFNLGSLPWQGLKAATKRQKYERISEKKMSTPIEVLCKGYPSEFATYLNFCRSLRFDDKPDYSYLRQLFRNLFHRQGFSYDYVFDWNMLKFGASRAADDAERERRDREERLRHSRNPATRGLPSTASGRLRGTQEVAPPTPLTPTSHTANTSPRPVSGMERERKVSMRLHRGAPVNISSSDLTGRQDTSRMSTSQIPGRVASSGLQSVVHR", "experiment": "NVS_ENZ_hCK1D: NovaScreen (NVS) Enzymatic Assay for human Casein Kinase 1-delta (CK1D) (AID 2283148)", "in_short": "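Recombinant human CK1-delta, cell-free; fluorescent substrate with electrophoretic mobility-shift separation of product, read 1 h after dosing. Single 25 uM duplicate screen, then concentration-response up to 50 uM; loss of signal vs DMSO.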"}, "[13]": {"target": "human MAP Kinase-Activated Protein Kinase 2 (MAPKAPK2), MAPKAPK2 (gene 9261) (UniProt P49137)", "experiment": "NVS_ENZ_hMAPKAPK2: NovaScreen (NVS) Enzymatic Assay for human MAP Kinase-Activated Protein Kinase 2 (MAPKAPK2) (AID 2283178)", "in_short": "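Cell-free recombinant human MAPKAPK2 activity measured by fluorescence with electrophoretic mobility shift separation of substrate and product, 1 hr after dosing. Loss of signal versus DMSO; primary screen at 25 uM, concentration-response up to 50 uM.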"}, "[14]": {"target": "human Ephrin type-B Receptor 1 (EphB1), EPHB1 (gene 2047) (UniProt P54762)", "sequence (P54762 whole entry, looked up)": "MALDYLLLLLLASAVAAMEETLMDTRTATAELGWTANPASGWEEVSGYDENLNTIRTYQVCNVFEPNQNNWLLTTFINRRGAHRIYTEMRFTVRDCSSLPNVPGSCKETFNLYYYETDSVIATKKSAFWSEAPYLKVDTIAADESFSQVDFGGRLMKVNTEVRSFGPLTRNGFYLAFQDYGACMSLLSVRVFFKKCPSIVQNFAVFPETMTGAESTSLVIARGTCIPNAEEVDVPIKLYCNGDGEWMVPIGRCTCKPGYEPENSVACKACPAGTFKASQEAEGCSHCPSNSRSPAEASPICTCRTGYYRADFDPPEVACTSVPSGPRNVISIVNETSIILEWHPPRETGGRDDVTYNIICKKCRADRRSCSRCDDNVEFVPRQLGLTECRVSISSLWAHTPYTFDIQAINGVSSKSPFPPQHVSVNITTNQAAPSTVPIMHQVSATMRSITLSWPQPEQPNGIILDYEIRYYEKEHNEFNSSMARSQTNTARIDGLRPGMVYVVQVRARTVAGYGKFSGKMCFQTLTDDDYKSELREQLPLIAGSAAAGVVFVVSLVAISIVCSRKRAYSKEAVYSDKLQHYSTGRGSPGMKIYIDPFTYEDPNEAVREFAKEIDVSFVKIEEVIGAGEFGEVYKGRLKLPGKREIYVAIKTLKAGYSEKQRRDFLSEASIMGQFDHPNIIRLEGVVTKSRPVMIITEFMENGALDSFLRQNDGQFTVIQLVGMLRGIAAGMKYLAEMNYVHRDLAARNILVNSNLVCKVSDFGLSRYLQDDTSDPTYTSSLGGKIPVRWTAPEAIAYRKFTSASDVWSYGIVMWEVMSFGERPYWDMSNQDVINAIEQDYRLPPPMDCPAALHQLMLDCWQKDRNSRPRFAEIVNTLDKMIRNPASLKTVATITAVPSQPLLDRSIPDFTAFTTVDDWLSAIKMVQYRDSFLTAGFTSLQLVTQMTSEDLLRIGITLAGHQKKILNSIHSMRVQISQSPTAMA", "experiment": "NVS_ENZ_hEphB1: NovaScreen (NVS) Enzymatic Assay for human Ephrin type-B Receptor 1 (EphB1) (AID 2283154)", "in_short": "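Cell-free kinase assay with recombinant enzyme, fluorescent substrate and electrophoretic mobility-shift separation of substrate and product; read 1 h after dosing. Single-concentration duplicate screen at 25 uM; loss of signal versus DMSO baseline.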"}}, "note": "“And” between values parts separate entries of the source, which are not always exact repeats. Equal entries are not always repeated. Records with an inconclusive call do not appear. The source made the active and inactive calls. The calls were made as follows: active = hit-call score of the fitted dose curve at least 0.9, where 1 is the maximum; inconclusive = response in the unintended direction; inactive = score below 0.9."}
{"compound": "CC(C)(C)c1ccc(CSc2cnn(C(C)(C)C)c(=O)c2Cl)cc1", "values": [{"measurement": "outcome", "setting": "[1]", "result": "inactive"}]}
{"compound": "COc1nc(C)nc(NC(=O)NS(=O)(=O)c2ccccc2Cl)n1", "values": [{"measurement": "outcome", "setting": "[2]", "result": "inactive"}]}
{"compound": "CC1=C(C(=O)Nc2ccccc2)SCCO1", "values": [{"measurement": "AC50", "setting": "[3]", "result": "23.6 µM (active)"}]}
{"compound": "COc1cnc(OC)n2nc(NS(=O)(=O)c3c(OCC(F)F)cccc3C(F)(F)F)nc12", "values": [{"measurement": "outcome", "setting": "[4]", "result": "inactive"}, {"measurement": "outcome", "setting": "[5]", "result": "inactive"}]}
{"compound": "Oc1ccccc1-c1ccccc1", "values": [{"measurement": "outcome", "setting": "[6]", "result": "inactive"}]}
{"compound": "COC(=O)c1ccccc1C(=O)OC", "values": [{"measurement": "outcome", "setting": "[7]", "result": "inactive"}]}
{"compound": "CNC(=O)ON=CC(C)(C)SC", "values": [{"measurement": "AC50", "setting": "[3]", "result": "11.1 µM (active)"}]}
{"compound": "CO/C=C(/C(=O)OC)c1ccccc1Oc1cc(Oc2ccccc2C#N)ncn1", "values": [{"measurement": "outcome", "setting": "[8]", "result": "inactive"}, {"measurement": "outcome", "setting": "[6]", "result": "inactive"}, {"measurement": "outcome", "setting": "[9]", "result": "inactive"}, {"measurement": "AC50", "setting": "[3]", "result": "26.3 µM (active) and 26.4 µM (active) and 10 µM (active)"}, {"measurement": "outcome", "setting": "[10]", "result": "inactive"}, {"measurement": "outcome", "setting": "[1]", "result": "inactive"}]}
{"compound": "CNC(=S)S", "values": [{"measurement": "outcome", "setting": "[11]", "result": "inactive"}, {"measurement": "outcome", "setting": "[12]", "result": "inactive"}, {"measurement": "outcome", "setting": "[8]", "result": "inactive"}, {"measurement": "outcome", "setting": "[6]", "result": "inactive"}, {"measurement": "outcome", "setting": "[2]", "result": "inactive"}, {"measurement": "outcome", "setting": "[1]", "result": "inactive"}, {"measurement": "outcome", "setting": "[5]", "result": "inactive"}, {"measurement": "outcome", "setting": "[13]", "result": "inactive"}]}
{"compound": "CCOC(=O)C(Cl)Cc1cc(-n2nc(C)n(C(F)F)c2=O)c(F)cc1Cl", "note": "(centres undefined)", "values": [{"measurement": "outcome", "setting": "[8]", "result": "inactive"}, {"measurement": "outcome", "setting": "[3]", "result": "inactive"}, {"measurement": "outcome", "setting": "[10]", "result": "inactive"}]}
{"compound": "CCc1nn(C)c(C(=O)NCc2ccc(C(C)(C)C)cc2)c1Cl", "values": [{"measurement": "outcome", "setting": "[8]", "result": "inactive"}]}
{"compound": "CC1COC(Cn2cncn2)(c2ccc(Oc3ccc(Cl)cc3)cc2Cl)O1", "note": "(centres undefined)", "values": [{"measurement": "outcome", "setting": "[8]", "result": "inactive"}, {"measurement": "outcome", "setting": "[14]", "result": "inactive"}]}
{"compound": "CCCCNC(=O)n1c(NC(=O)OC)nc2ccccc21", "values": [{"measurement": "outcome", "setting": "[12]", "result": "inactive"}, {"measurement": "outcome", "setting": "[6]", "result": "inactive"}, {"measurement": "outcome", "setting": "[14]", "result": "inactive"}]}
{"compound": "CCCCC(CC)COC(=O)c1ccccc1C(=O)OCC(CC)CCCC", "note": "(centres undefined)", "values": [{"measurement": "outcome", "setting": "[12]", "result": "inactive"}]}
{"compound": "Cc1ccc(-c2c(Cl)nc(C#N)n2S(=O)(=O)N(C)C)cc1", "values": [{"measurement": "AC50", "setting": "[11]", "result": "6.49 µM (active)"}, {"measurement": "outcome", "setting": "[12]", "result": "inactive"}, {"measurement": "outcome", "setting": "[9]", "result": "inactive"}, {"measurement": "outcome", "setting": "[4]", "result": "inactive"}, {"measurement": "AC50", "setting": "[2]", "result": "18.2 µM (active)"}]}
{"compound": "N#Cc1nn(-c2c(Cl)cc(C(F)(F)F)cc2Cl)c(N)c1S(=O)C(F)(F)F", "note": "(centres undefined)", "values": [{"measurement": "outcome", "setting": "[10]", "result": "inactive"}]}
{"compound": "C=CC1(C)OC(=O)N(c2cc(Cl)cc(Cl)c2)C1=O", "note": "(centres undefined)", "values": [{"measurement": "outcome", "setting": "[14]", "result": "inactive"}]}
